Measurements taken from PubChem BioAssay (EPA / NIEHS).
Values joined by “and” are separate entries in the source; they are usually repeats but may differ in a detail not shown here. Equal entries are not always repeated. Records with an inconclusive call do not appear. Some structures have more than one record in an assay (separate samples or runs), and their calls can disagree. Active and inactive are the calls of the source. Rule for the calls, unless noted: active = hit-call score of the fitted dose curve at least 0.9, where 1 is the maximum; inconclusive = response in the unintended direction; inactive = score below 0.9.

Target: Estrogen receptor (Homo sapiens) (UniProt P03372)
Sequence (P03372 whole entry, looked up): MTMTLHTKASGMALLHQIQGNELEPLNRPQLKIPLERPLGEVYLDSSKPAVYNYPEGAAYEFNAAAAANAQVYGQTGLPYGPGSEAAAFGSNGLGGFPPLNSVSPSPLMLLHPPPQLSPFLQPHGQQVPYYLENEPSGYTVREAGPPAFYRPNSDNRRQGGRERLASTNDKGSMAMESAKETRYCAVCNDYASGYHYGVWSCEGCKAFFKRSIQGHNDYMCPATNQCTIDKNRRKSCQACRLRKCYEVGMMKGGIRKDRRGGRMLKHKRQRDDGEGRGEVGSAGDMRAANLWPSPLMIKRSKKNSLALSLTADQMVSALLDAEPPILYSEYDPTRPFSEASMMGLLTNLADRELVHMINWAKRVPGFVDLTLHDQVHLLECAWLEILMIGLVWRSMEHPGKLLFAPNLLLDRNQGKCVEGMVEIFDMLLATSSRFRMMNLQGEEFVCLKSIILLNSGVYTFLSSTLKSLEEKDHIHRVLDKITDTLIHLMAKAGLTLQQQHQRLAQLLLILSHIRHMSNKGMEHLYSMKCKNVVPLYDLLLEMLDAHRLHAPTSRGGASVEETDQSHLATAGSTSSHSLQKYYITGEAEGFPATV
Test: OT_ERa_GFPERaERE_0480: Odyssey Thera (OT) 8-hour HeLa Transcription Induction Assay for Estrogen Receptor (AID 2283381; active = hit-call score of the fitted dose curve at least 0.9, where 1 is the maximum; inactive = score below 0.9)
Method in brief: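 Fluorescent reporter signal, imaged by microscopy and scored with image-analysis algorithms, was taken 8 h after chemical dosing of HeLa cells; activity was fitted upward relative to DMSO.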

| Compound | outcome | AC50 |
| --- | --- | --- |
| OCC(CO)n1cnc(-c2ccc(F)cc2)c1-c1ccnc(Oc2ccccc2)n1 | inactive | – |
| CSc1ccc(Oc2ccc(S(N)(=O)=O)cc2CN(C)C)cc1C | inactive | – |
| COc1ccc(OC(F)(F)F)cc1CN[C@H]1CCCN[C@H]1c1ccccc1 | – | 85.4 µM (active) |
| Nc1nc(=S)c2[nH]cnc2[nH]1 | inactive | – |
| NC(=Nc1ccccc1)Nc1ccccc1 | inactive | – |
| O=C(O)CN(CC(=O)O)CC(=O)O | inactive | – |
| CC(C)OC(=O)C(C)(C)Oc1ccc(C(=O)c2ccc(Cl)cc2)cc1 | inactive | – |
| O=Cc1ccccc1C=O | inactive | – |
| O=C(N[C@@H](c1ccccc1)[C@@H]1CCCCN1)c1cccc(C(F)(F)F)c1Cl | inactive | – |
| Cc1ccc(-c2cc(C(F)(F)F)nn2-c2ccc(S(N)(=O)=O)cc2)cc1 | inactive | – |
| CCC(C)N(C)C(=O)c1cc2ccccc2c(-c2ccccc2Cl)n1 (stereo unspecified) | inactive | – |
| CCCCCCCCCCCCCCOS(=O)(=O)O | – | 92.3 µM (active) |
| CCc1nc(N)nc(N)c1-c1ccc(Cl)cc1 | inactive | – |
| CN(C)C(=O)NC1(c2ccccc2)CCN(CCC[C@]2(c3ccc(Cl)c(Cl)c3)CCCN(C(=O)c3ccccc3)C2)CC1 | inactive | – |

Target: Estrogen receptor (Homo sapiens) (UniProt P03372)
Test: OT_ERa_GFPERaERE_0120: Odyssey Thera (OT) 2-hour HeLa Transcription Induction Assay for Estrogen Receptor (AID 2283382)
Method in brief: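 HeLa, 384-well, 2 h chemical exposure; GFP reporter induction (ERE), fluorescence microscopy; high content image analysis; positive fitting direction vs DMSO.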

| Compound | outcome | AC50 |
| --- | --- | --- |
| OCC(CO)n1cnc(-c2ccc(F)cc2)c1-c1ccnc(Oc2ccccc2)n1 | inactive | – |
| CSc1ccc(Oc2ccc(S(N)(=O)=O)cc2CN(C)C)cc1C | inactive | – |
| COc1ccc(OC(F)(F)F)cc1CN[C@H]1CCCN[C@H]1c1ccccc1 | – | 75.7 µM (active) |
| Nc1nc(=S)c2[nH]cnc2[nH]1 | inactive | – |
| NC(=Nc1ccccc1)Nc1ccccc1 | inactive | – |
| O=C(O)CN(CC(=O)O)CC(=O)O | inactive | – |
| CC(C)OC(=O)C(C)(C)Oc1ccc(C(=O)c2ccc(Cl)cc2)cc1 | inactive | – |
| O=Cc1ccccc1C=O | inactive | – |
| O=C(N[C@@H](c1ccccc1)[C@@H]1CCCCN1)c1cccc(C(F)(F)F)c1Cl | inactive | – |
| Cc1ccc(-c2cc(C(F)(F)F)nn2-c2ccc(S(N)(=O)=O)cc2)cc1 | inactive | – |
| CCC(C)N(C)C(=O)c1cc2ccccc2c(-c2ccccc2Cl)n1 (stereo unspecified) | inactive | – |
| CCCCCCCCCCCCCCOS(=O)(=O)O | inactive | – |
| CCc1nc(N)nc(N)c1-c1ccc(Cl)cc1 | inactive | – |
| CN(C)C(=O)NC1(c2ccccc2)CCN(CCC[C@]2(c3ccc(Cl)c(Cl)c3)CCCN(C(=O)c3ccccc3)C2)CC1 | inactive | – |

Target: Bile acid receptor (Homo sapiens) (UniProt Q96RI1)
Sequence (Q96RI1 whole entry, looked up): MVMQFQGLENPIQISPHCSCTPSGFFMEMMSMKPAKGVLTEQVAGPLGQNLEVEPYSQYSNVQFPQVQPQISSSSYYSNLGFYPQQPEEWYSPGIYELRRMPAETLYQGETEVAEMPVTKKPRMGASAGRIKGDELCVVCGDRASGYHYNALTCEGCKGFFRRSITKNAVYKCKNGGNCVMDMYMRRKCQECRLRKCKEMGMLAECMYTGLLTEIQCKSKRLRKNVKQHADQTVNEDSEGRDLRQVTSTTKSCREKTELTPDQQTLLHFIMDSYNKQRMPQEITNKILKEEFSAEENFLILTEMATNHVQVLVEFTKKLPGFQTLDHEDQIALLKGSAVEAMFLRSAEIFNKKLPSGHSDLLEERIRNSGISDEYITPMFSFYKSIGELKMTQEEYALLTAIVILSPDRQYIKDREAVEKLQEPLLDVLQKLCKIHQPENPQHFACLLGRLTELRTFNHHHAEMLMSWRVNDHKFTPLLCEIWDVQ
Test: OT_FXR_FXRSRC1_0480: Odyssey Thera (OT) 8-hour HEK293T Protein-Complementation Assay for Farnesoid X receptor/SRC-1 Co-activator (AID 2283383)
Method in brief: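 Human kidney HEK293T cells carried FXR/SRC-1 fragment-complementation constructs. Compounds were added and incubated 8 h. Reporter reassembly upon receptor–co-activator interaction was then quantified by fluorescence, with curves fitted in the positive direction relative to DMSO.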

| Compound | outcome | AC50 |
| --- | --- | --- |
| CSc1ccc(Oc2ccc(S(N)(=O)=O)cc2CN(C)C)cc1C | inactive | – |
| COc1ccc(OC(F)(F)F)cc1CN[C@H]1CCCN[C@H]1c1ccccc1 | – | 11.3 µM (active) |
| NC(=Nc1ccccc1)Nc1ccccc1 | inactive | – |
| Cn1cnc2c1c(=O)[nH]c(=O)n2C | inactive | – |
| O=C(O)CN(CC(=O)O)CC(=O)O | inactive | – |
| CCCCC(CC)COC(=O)CCCCCCCC(=O)OCC(CC)CCCC (stereo unspecified) | inactive | – |
| CC(C)OC(=O)C(C)(C)Oc1ccc(C(=O)c2ccc(Cl)cc2)cc1 | – | 12.8 µM (active) |
| CN(C)C(=O)NC1(c2ccccc2)CCN(CC[C@@]2(c3ccc(F)c(F)c3)CN(C(=O)c3ccccc3)CCO2)CC1 | inactive | – |
| O=C(N[C@@H](c1ccccc1)[C@@H]1CCCCN1)c1cccc(C(F)(F)F)c1Cl | – | 31.6 µM (active) |
| Cc1cc(Cc2ccc(N)c(C)c2)ccc1N | – | 50 µM (active) |
| Cc1cc(SC2=C(O)C[C@@](CCc3ccc(N)cc3)(C(C)C)OC2=O)c(C(C)(C)C)cc1CO | inactive | – |
| S=c1[nH]c2ccccc2s1 | inactive | – |
| CCc1nc(N)nc(N)c1-c1ccc(Cl)cc1 | inactive | – |
| CN(C)C(=O)NC1(c2ccccc2)CCN(CCC[C@]2(c3ccc(Cl)c(Cl)c3)CCCN(C(=O)c3ccccc3)C2)CC1 | – | 15.9 µM (active) |

Target: Bile acid receptor (Homo sapiens) (UniProt Q96RI1)
Test: OT_FXR_FXRSRC1_1440: Odyssey Thera (OT) 24-hour HEK293T Protein-Complementation Assay for Farnesoid X receptor/SRC-1 Co-activator (AID 2283384)
Method in brief: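 Compounds are applied to human kidney HEK293T cells expressing bait and prey fused to reporter protein fragments; after 24 h, reconstituted reporter fluorescence is measured. Activity is fitted as signal gain over DMSO.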

| Compound | AC50 | outcome |
| --- | --- | --- |
| CSc1ccc(Oc2ccc(S(N)(=O)=O)cc2CN(C)C)cc1C | 26.5 µM (active) | – |
| NC(=Nc1ccccc1)Nc1ccccc1 | – | inactive |
| Cn1cnc2c1c(=O)[nH]c(=O)n2C | – | inactive |
| CC(C)OC(=O)C(C)(C)Oc1ccc(C(=O)c2ccc(Cl)cc2)cc1 | 7.72 µM (active) | – |
| CN(C)C(=O)NC1(c2ccccc2)CCN(CC[C@@]2(c3ccc(F)c(F)c3)CN(C(=O)c3ccccc3)CCO2)CC1 | – | inactive |
| O=C(N[C@@H](c1ccccc1)[C@@H]1CCCCN1)c1cccc(C(F)(F)F)c1Cl | 11.4 µM (active) | – |
| Cc1cc(Cc2ccc(N)c(C)c2)ccc1N | 66.7 µM (active) | – |
| Cc1cc(SC2=C(O)C[C@@](CCc3ccc(N)cc3)(C(C)C)OC2=O)c(C(C)(C)C)cc1CO | – | inactive |
| S=c1[nH]c2ccccc2s1 | – | inactive |
| CCc1nc(N)nc(N)c1-c1ccc(Cl)cc1 | – | inactive |
| CN(C)C(=O)NC1(c2ccccc2)CCN(CCC[C@]2(c3ccc(Cl)c(Cl)c3)CCCN(C(=O)c3ccccc3)C2)CC1 | – | inactive |

Target: Retinoic acid receptor RXR-alpha (Homo sapiens) (UniProt P19793)
Sequence (P19793 whole entry, looked up): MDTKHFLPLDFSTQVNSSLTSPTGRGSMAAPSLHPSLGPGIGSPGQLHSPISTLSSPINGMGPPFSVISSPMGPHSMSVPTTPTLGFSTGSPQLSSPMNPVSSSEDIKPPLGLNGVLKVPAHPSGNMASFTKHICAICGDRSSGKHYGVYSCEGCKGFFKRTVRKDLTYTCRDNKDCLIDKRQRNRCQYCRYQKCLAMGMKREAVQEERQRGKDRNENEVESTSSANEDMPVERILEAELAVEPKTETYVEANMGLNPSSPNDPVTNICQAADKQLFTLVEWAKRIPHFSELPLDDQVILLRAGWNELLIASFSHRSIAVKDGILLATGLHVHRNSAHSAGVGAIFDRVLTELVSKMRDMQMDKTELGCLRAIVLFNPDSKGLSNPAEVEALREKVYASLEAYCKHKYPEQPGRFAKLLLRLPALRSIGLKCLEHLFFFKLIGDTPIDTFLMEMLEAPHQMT
Test: OT_NURR1_NURR1RXRa_0480: Odyssey Thera (OT) 8-hour HEK293T Protein Complementation Assay for Nurr1/retinoid X receptor (RXR) (AID 2283385)
Method in brief: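 8 h compound exposure, HEK293T; Nurr1/RXRα fragment complementation; fluorescence intensity; positive fitting direction vs DMSO baseline.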

| Compound | outcome | AC50 |
| --- | --- | --- |
| Nc1nc(=S)c2[nH]cnc2[nH]1 | inactive | – |
| Cn1cnc2c1c(=O)[nH]c(=O)n2C | inactive | – |
| O=C(O)CN(CC(=O)O)CC(=O)O | inactive | – |
| CCCCC(CC)COC(=O)CCCCCCCC(=O)OCC(CC)CCCC (stereo unspecified) | inactive | – |
| CC(C)OC(=O)C(C)(C)Oc1ccc(C(=O)c2ccc(Cl)cc2)cc1 | inactive | – |
| Cc1cc(Cc2ccc(N)c(C)c2)ccc1N | inactive | – |
| Cc1cc(SC2=C(O)C[C@@](CCc3ccc(N)cc3)(C(C)C)OC2=O)c(C(C)(C)C)cc1CO | inactive | – |
| CC(=O)[C@@]1(O)CC[C@H]2[C@@H]3CCC4=CC(=O)CC[C@]4(C)[C@H]3CC[C@@]21C | inactive | – |
| COC(=O)[C@H]1[C@H]2C[C@@H]3c4[nH]c5cc(OC)ccc5c4CCN3C[C@H]2C[C@@H](OC(=O)c2cc(OC)c(OC)c(OC)c2)[C@@H]1OC | – | 16.6 µM (active) and 22.4 µM (active) |
| CCC(C)N(C)C(=O)c1cc2ccccc2c(-c2ccccc2Cl)n1 (stereo unspecified) | inactive | – |
| CCCCCCCCCCCCCCOS(=O)(=O)O | inactive | 79.4 µM (active) |
| CCc1nc(N)nc(N)c1-c1ccc(Cl)cc1 | inactive | – |
